The record followed here is PubChem BioAssay (NCI).

This is part of a sample that, as a whole, favours compounds with a hit. Of some 83,000 tested, about 20% had one in any assay.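 Negative percent growth values reflect cell death: -40 means 40% of the cells present at the start died, and -100 means all died.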 Unmarked numbers belong to inactive results. Activity calls are given as the source filed them. The calls were made as follows: active = growth percent below 10; inactive = the rest.

The subject of the experiment is HL-60(TB) leukemia. Kind of experiment: NCI-60 one-dose screen, 48 h (100 = growth as untreated, 0 = no growth, -100 = all killed). Conditions: 10 µM unless noted.
Regarding `FC(F)(F)c1nc2c(NCc3ccc(-c4ccccc4)cc3)cccc2[nH]1`, the growth was 21.1%.

As to `FC(F)(F)c1cccc(-c2nnn(Cc3cc(-c4cccc(Cl)c4)no3)n2)c1`, the growth is 108%.

`COc1ccc(Cn2cc(C(=O)N=Nc3c(O)[nH]c4ccc(Br)cc34)nn2)cc1`: the growth was 85.2%.

As to `O=C(Nc1ncc([N+](=O)[O-])s1)c1cccc([N+](=O)[O-])c1`, the growth was 2.45% (active).

On to `O=C(Nc1ccc(I)cc1F)c1cc(F)ccc1O`, for which the growth is -30.7% (active).

In the case of `O=C(Nc1ccccc1[N+](=O)[O-])c1ccc(Cl)c(Cl)c1`, the growth is 90.2%.

As for `CC/C=C\C[C@H](F)C/C=C1/C(=O)C=C[C@@H]1C/C=C\CCCC(=O)OC`, the growth was -33.1% (active).

`Nc1ccc2c(S(=O)(=O)O)ccc(S(=O)(=O)O)c2c1`: the growth was 76.2%.

As for `O=S(=O)(NCCCNc1cc(-c2cn(-c3ccccc3)nc2-c2cccc(O)c2)ccn1)c1cccc2ccccc12`, the growth is 17.1%.

Take `CNC(=O)c1cc(Oc2ccc3nc(NC(=O)Nc4ccc(N5CCC(N(C)C)CC5)cc4)sc3c2)ccn1`: the growth was 77.1%.

`CNC(=O)c1cc(Oc2ccc3nc(NC(=O)Nc4ccc(C(F)(F)F)cc4)sc3c2)ccn1`: the growth is 120%.

On to `COC(CCP(=O)(c1ccccc1)c1ccccc1)(C(=O)c1ccccc1)c1ccccc1` (stereo not given), for which the growth is 7.75% (active).

Take `CC(C)c1nc(N(C)S(C)(=O)=O)nc(-c2ccc(F)cc2)c1/C=C/C(=O)C[C@@H](O)CC(=O)O`: the growth is 106%.

For the molecule `CNS(=O)(=O)c1ccc(Cl)c(Cl)c1`, the growth was 137%.

In the case of `COc1ccc(/C=C(/C(=O)N2CCCC2)c2cc(OC)c(OC)c(OC)c2)cc1`, the growth was -14.7% (active).

`CC1=NN(C(=O)c2nn(-c3ccc(Cl)cc3)cc2O)C(=O)C1`: the growth was 5.71% (active).

Take `OCC1OC2C(NC(=S)N2c2ccccc2)C(O)C1O` (stereo not given): the growth was 90.8%.

In the case of `O=C(CC1Sc2ccccc2NC1=O)NNc1cccc(Cl)c1Cl` (stereo not given), the growth is 9.18% (active).

Take `Cc1nc(/N=C(\N)NC(=O)Nc2ccccc2Cl)sc1C`: the growth was 3.77% (active).

For the molecule `CC1=NN(c2ccc(Cl)cc2)CC1(C)N=O` (stereo not given), the growth was 38.5%.

With `CCCCCCCCn1ccc2cc(NC(=O)Cn3cc(CN4CCC(C)CC4)nn3)ccc21`, the growth was -22.4% (active).

As to `NS(=O)(=O)c1ccccc1NC(=O)Nc1nc2ccccc2s1`, the growth is 102%.

`CC1(C)OC2C(COC(c3ccccc3)(c3ccccc3)c3ccccc3)OC(c3c[nH]c4c(N)ncnc34)C2O1` (stereo not given): the growth is -34.4% (active).

Turning to `O=C1c2ccccc2C(=O)c2c(NCCN=Cc3c(O)ccc4ccccc34)cccc21`, the growth is 66.3%.

Turning to `COC(=O)c1nc(-c2ccccc2)oc1S(=O)(=O)N1CCN(c2ccc(OC)cc2)CC1`, the growth is 21.8%.

As to `C=C1C(=O)O[C@H]2[C@H]1CC/C(COC(=O)NCc1cc(OC)cc(OC)c1)=C\CC[C@@]1(C)O[C@@H]21`, the growth is -20.1% (active).

For `c1ccc(Cn2nc3c(c2-c2ccccc2)-c2oncc2CC3)cc1`, the growth is 92.2%.

For the molecule `COc1ccc(-c2csc(NC(=O)c3cc(OC)c(OC)c(OC)c3)n2)cc1`, the growth was 102%.

Regarding `CN(C)c1ccc(-c2c(C#N)c(N)n3nc(N)c(C#N)c3c2C#N)cc1`, the growth was 95.7%.

As to `CC1CCC(C(C)C)C(NNC(N)=O)C1` (stereo not given), the growth was 108%.

Take `Cc1ccccc1CNc1ncnc2[nH]ncc12`: the growth is 49.2%.

As to `CCCCCCCCCCCC[n+]1ccccc1`, the growth was -49.7% (active).

Consider `CCCCCCCCO/N=C\c1c2c(O)c3c(O)c(C)c4c(c3c1O)C(=O)C(C)(O/C=C\C(OC)C(C)C(OC(C)=O)C(C)C(O)C(C)C(O)C(C)/C=C\C=C(\C)C(=O)N2)O4` (stereo not given), for which the growth is -10.2% (active).

Consider `CN(C)CCCC1(c2ccc(F)cc2)OCc2cc(-c3cc4ccccc4s3)ccc21` (stereo not given), for which the growth was 22.3%.

Take `C=CCNc1ccc2c3c(cccc13)C(=O)N(CC=C)C2=O`: the growth was 102%.

For the molecule `Cc1ccc(OCCOCCOCCOCCOc2ccc(C)n(O)c2=S)c(=S)n1O`, the growth is -7.44% (active).

Regarding `C[N+](C)(C)CC(=O)N/N=C\c1ccco1`, the growth was 53%.

For the molecule `O=C1/C(=C/c2ccc(Br)cc2)C=C(c2ccccc2)N1CCc1ccccc1`, the growth is 83.8%.

For the molecule `Cc1c(CC(=S)N2CCOCC2)nnn1-c1cccc(C(F)(F)F)c1`, the growth is 100%.

Take `COC(=O)c1nc(=S)[nH]c(C(=O)OC)c1C(=O)c1ccc(Cl)c(Cl)c1`: the growth was 101%.
